Records with an inconclusive call do not appear. The source made the active and inactive calls. Calls come from the whole dose curve; as a rule, active = well fitted curve in the direction sought with a large enough effect; inconclusive = small, poorly fitted or top-dose-only effect, or another doubt; inactive = no such curve, though single readings can be large; an effect the other way counts as inactive or inconclusive. Where a SMILES comes first, the peptide text is derived from it. The star is where a group is joined. Cbz = O=C(OCc1ccccc1)*; CH2Cl = ClC*
Assays:
[1] = Primary qHTS for inhibitors of nuclear receptor binding SET domain protein 2 (NSD2) in an isogenic RCH-ACV NSD2 p.E1099K mutant (9B) (AID 1645876); conditions: RCH-ACV NSD2 E1099K (9B) viability, CellTiter-Glo, 72 h; series mostly up to 44.9 µM; note: nearly all actives have a fitted effect of over 70% in size; note: potency is the fitted concentration of half-maximal effect
[2] = Primary qHTS for inhibitors of nuclear receptor binding SET domain protein 2 (NSD2) in an RCH-ACV wild type WT cells (2C) (AID 1645877); conditions: RCH-ACV (leukaemia line) NSD2 WT (2C) viability, CellTiter-Glo, 72 h; series mostly up to 44.9 µM; note: nearly all actives have a fitted effect of over 70% in size; note: potency is the fitted concentration of half-maximal effect
[3] = target: Rap guanine nucleotide exchange factor 3 (Homo sapiens) (UniProt O95398); assay: Confirmatory qHTS for antagonist of cAMP-regulated guanine nucleotide exchange factor 3 (EPAC1) (AID 1645880); conditions: EPAC1 Rap1B-BODIPY-GDP exchange, fluorescence; series mostly up to 115 µM; note: potency is the fitted concentration of half-maximal effect; nearly all actives have a fitted effect of over 55% in size
Rap guanine nucleotide exchange factor 3 (Homo sapiens), sequence (O95398 whole entry, looked up): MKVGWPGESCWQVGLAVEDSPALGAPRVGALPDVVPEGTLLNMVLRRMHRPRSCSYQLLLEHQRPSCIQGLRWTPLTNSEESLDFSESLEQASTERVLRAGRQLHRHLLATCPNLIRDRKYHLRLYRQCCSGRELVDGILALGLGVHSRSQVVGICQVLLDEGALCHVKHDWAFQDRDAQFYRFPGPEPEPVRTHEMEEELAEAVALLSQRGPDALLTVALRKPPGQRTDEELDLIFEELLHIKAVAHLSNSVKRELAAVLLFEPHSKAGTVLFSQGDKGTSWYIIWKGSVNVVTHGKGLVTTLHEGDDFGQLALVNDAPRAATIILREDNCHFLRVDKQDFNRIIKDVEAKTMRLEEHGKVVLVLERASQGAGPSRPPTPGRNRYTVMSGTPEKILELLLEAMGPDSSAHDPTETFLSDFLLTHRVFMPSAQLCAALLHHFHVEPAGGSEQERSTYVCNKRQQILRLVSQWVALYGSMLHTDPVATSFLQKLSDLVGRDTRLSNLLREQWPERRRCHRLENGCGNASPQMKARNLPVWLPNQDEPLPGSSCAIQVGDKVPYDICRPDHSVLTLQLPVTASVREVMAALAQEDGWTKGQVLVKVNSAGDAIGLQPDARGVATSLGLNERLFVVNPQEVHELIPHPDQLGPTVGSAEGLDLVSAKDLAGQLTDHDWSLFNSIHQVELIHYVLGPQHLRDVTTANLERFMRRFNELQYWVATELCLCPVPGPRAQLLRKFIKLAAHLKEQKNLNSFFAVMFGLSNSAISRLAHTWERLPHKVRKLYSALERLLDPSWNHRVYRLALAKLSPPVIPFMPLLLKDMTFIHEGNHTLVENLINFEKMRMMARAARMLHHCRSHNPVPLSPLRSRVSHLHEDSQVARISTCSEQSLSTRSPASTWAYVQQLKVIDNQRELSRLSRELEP
Outline: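 Nucleotide exchange uses 100 nM EPAC1, 250 nM RAP1B-BODIPY-GDP and 50 uM GDP, with compounds in a concentration-titration series. After 5 min at room temperature, fluorescence (480 nm ex/540 nm em) is read every 5 min for 30 min. Data are normalized to control ATA and DMSO.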

[4] = target: Rap guanine nucleotide exchange factor 3 (Homo sapiens) (UniProt O95398); assay: Confirmatory qHTS for agonist of cAMP-regulated guanine nucleotide exchange factor 3 (EPAC1) (AID 1645881); conditions: EPAC1 Rap1B BODIPY-GDP exchange fluorescence, 100% = cAMP control response; series mostly up to 154 µM;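 note: EPAC1 catalysed release of BODIPY-GDP from Rap1B seen as fluorescence loss; nearly all actives have a fitted effect of over 75% in size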
[5] = target: Rap guanine nucleotide exchange factor 4 (Homo sapiens) (UniProt Q8WZA2); assay: Confirmatory qHTS for agonist of cAMP-regulated guanine nucleotide exchange factor 4 (EPAC2) (AID 1645884); conditions: EPAC2 GEF activity, Rap1B-BODIPY-GDP fluorescence, percent relative to cAMP agonist control; series mostly up to 154 µM;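 note: nucleotide exchange releases bodipy-GDP from Rap1 and this lowers its fluorescence; nearly all actives have a fitted effect of over 65% in size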
Rap guanine nucleotide exchange factor 4 (Homo sapiens), sequence (Q8WZA2 whole entry, looked up): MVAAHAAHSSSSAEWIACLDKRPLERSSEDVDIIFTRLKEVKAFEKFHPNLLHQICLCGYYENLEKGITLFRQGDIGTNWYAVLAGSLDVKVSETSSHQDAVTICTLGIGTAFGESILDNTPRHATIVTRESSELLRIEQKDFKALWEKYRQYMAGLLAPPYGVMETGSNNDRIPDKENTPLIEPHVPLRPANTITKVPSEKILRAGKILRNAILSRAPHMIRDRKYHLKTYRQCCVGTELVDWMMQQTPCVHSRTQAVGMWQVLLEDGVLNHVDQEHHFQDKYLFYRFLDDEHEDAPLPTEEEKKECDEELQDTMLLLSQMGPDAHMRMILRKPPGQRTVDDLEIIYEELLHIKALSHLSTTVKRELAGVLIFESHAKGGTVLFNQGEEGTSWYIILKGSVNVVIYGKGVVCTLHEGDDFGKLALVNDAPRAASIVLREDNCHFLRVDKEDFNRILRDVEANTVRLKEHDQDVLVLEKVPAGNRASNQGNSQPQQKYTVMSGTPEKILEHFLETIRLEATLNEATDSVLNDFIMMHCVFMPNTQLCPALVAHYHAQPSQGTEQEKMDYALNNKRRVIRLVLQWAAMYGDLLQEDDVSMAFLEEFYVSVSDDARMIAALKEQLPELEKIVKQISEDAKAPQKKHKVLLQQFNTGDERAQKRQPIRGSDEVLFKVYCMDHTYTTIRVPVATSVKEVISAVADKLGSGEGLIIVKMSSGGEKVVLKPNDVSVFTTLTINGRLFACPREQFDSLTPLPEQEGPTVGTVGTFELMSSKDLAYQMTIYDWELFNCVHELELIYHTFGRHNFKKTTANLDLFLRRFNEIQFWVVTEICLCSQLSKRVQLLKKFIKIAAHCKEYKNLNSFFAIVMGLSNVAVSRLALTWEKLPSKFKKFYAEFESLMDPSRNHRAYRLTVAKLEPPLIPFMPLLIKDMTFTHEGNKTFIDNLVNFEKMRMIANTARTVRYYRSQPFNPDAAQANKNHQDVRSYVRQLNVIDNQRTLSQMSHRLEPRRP

[6] = target: Rap guanine nucleotide exchange factor 4 (Homo sapiens) (UniProt Q8WZA2); assay: Confirmatory qHTS for antagonist of cAMP-regulated guanine nucleotide exchange factor 4 (EPAC2) (AID 1645885); conditions: EPAC2 Rap1B-BODIPY-GDP exchange fluorescence, biochemical; series mostly up to 114 µM; note: nearly all actives have a fitted effect of over 25% in size

## C=C1CC(=O)C2OC2(C)CC2OC(=O)C(=C)C2C(O)C1OC(=O)/C(C)=C\C (stereo not drawn)
[1]
  Potency: 3.19 µM (active)
[2]
  Potency: 2.01 µM (active)

## C=C1C(=O)O[C@@H]2/C=C(\CO)CC/C=C(/C=O)C[C@H](O)[C@@H]12
[1]
  Potency: 7.28 µM (active)
[2]
  Potency: 4.09 µM (active)

## C=C1C(=O)O[C@@H]2C3=C(C)CCC[C@]3(C)CC[C@@]12O
[1]
  Potency: 2.3 µM (active)
[2]
  Potency: 1.29 µM (active)

## CC(C)C[C@H](NC(=O)CNC(=O)OCc1ccccc1)C(=O)N[C@@H](Cc1ccccc1)C(=O)CCl (Cbz-Gly-Leu-Phe-CH2Cl)
[1]
  Potency: 7.28 µM (active)
[2]
  Potency: 3.65 µM (active)

## O=C(O)c1cc2ccccc2c(Cc2c(O)c(C(=O)O)cc3ccccc23)c1O
[3]
  Potency: 4.44 µM (active)
[4]
  outcome: inactive
[5]
  outcome: inactive
[6]
  Potency: inactive

## CCOc1cc(C(C)(C)C)ccc1C1=N[C@@](C)(c2ccc(Cl)cc2)[C@@](C)(c2ccc(Cl)cc2)N1C(=O)N1CCN(CC(=O)N2CCOCC2)CC1
[1]
  Potency: 1.03 µM (active)
[2]
  Potency: 1.03 µM (active)

## C=C1C(=O)O[C@@H]2/C=C(\CO)CC/C=C(/C=O)C[C@@H](O)[C@@H]12
[1]
  Potency: 6.49 µM (active)
[2]
  Potency: 4.09 µM (active)

## C=C(NC(=O)C(=C)NC(=O)c1csc(C2=NC3c4csc(n4)C4NC(=O)c5csc(n5)C(C(C)(O)C(C)O)NC(=O)C5CSC(=N5)/C(=C/C)NC(=O)C(C(C)O)NC(=O)c5csc(n5)C3(CC2)NC(=O)C(C)NC(=O)C(=C)NC(=O)C(C)NC(=O)C(C(C)CC)NC2C=Cc3c(C(C)O)cc(nc3C2O)C(=O)OC4C)n1)C(N)=O (stereo not drawn)
[1]
  Potency: 2.3 µM (active)
[2]
  Potency: 0.916 µM (active)

## COC(=O)CC1OC(C)C2=C(O)c3c(O)cccc3C(=O)C23OC13 (stereo not drawn)
[1]
  Potency: 2.84 µM (active)
[2]
  Potency: 2.01 µM (active)

## Cc1ccc(-c2c(C(=O)CCl)n(CCCO)c3ncnc(N)c23)cc1
[1]
  Potency: 20.5 µM (active)
[2]
  Potency: 23 µM (active)

## C=C1CC[C@@H]2[C@](C)(CO)[C@H](O)CC[C@@]2(C)[C@@H]1CC(=O)C1=CCOC1=O
[1]
  Potency: inactive
[2]
  Potency: inactive

## C=C1C(=O)OC2/C=C(\CO)CC/C=C(\C=O)C(OC)C(OC(=O)C(C)CC)C12 (stereo not drawn)
[1]
  Potency: 7.96 µM (active)
[2]
  Potency: 5.02 µM (active)

## CS(=O)(=O)Nc1cc2occ(NC=O)c(=O)c2cc1Oc1ccccc1
[1]
  Potency: inactive
[2]
  Potency: inactive

Source: PubChem BioAssay (NCATS)
